Results reported in publication PMC4336329 (PLoS ONE, 2015).
In all, about 310,000 compounds went through this assay and about 14,000 (4.5%) showed an effect of 50% or more. The effect is printed as a negative number. Many of the other results were omitted from the sample, so strong results are more common in it than they were.

The compounds below were run against human ether-à-go-go-related gene (hERG) potassium channel (human, UniProt Q12809) (assay: primary screen, population patch clamp on CHO cells stably expressing hERG; higher = less effect of the substance).
human ether-à-go-go-related gene (hERG) potassium channel, sequence (Q12809 whole entry, looked up): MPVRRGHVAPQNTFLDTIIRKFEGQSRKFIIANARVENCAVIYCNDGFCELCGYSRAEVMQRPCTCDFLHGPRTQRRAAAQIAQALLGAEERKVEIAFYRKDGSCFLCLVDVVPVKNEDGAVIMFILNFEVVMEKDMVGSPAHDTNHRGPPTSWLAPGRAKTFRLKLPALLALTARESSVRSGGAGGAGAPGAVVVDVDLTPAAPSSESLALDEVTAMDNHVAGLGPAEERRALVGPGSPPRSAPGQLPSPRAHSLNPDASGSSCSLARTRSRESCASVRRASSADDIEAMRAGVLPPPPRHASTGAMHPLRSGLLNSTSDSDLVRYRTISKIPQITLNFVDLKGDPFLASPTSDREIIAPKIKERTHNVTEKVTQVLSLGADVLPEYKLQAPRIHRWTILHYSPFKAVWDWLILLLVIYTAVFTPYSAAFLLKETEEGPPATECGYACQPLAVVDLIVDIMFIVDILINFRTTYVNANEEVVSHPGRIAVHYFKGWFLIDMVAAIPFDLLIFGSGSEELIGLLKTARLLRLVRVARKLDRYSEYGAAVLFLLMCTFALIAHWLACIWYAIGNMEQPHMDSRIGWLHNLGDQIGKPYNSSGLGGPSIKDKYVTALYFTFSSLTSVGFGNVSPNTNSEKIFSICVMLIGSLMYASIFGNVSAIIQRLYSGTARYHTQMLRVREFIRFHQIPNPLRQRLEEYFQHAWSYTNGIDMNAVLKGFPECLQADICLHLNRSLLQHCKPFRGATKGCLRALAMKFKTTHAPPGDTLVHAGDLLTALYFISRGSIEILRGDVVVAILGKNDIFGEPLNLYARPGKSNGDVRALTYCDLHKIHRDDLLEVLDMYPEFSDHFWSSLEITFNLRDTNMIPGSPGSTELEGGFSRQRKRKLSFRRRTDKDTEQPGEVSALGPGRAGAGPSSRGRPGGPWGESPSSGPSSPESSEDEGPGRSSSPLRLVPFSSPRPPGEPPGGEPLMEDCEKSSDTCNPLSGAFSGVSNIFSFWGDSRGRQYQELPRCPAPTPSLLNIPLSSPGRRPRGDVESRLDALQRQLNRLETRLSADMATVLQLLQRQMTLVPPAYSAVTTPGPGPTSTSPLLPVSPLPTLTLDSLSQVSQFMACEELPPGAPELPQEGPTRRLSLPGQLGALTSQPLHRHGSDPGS
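Further: peak tail current of the secondary pulse compared with the same well before compound.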

SMILES | hERG current change (%, negative = inhibition) at 10uM
O=C(c1noc2c1CCCC2)N1CCCC(N2CCN(c3ccccc3F)CC2)C1 (centres unmarked) | -28%
O=[N+]([O-])c1cc(S(=O)(=O)N2CCOCC2)ccc1OCc1cccc(Cl)c1 | 1.31%
Cc1ccccc1NC(=O)N1CCC(C(=O)c2ccc(F)cc2)CC1 | -16.3%
O=C(c1cc(-c2ccncc2)nc2ccc(Cl)cc12)N1CCN(Cc2ccc3c(c2)OCO3)CC1 | -46.7%
CCOc1ncccc1C(=O)OCC(=O)c1ccc(C)c(C)c1 | -20.2%
COc1ccc(CN2CCC(C(=O)Nc3ccc(Oc4cccnc4)cc3)CC2)cc1 | -69.3%
Cc1ccccc1NC(=O)CN(C)S(=O)(=O)c1ccc(-c2ccc(=O)[nH]n2)s1 | -78.6%
CCN1CSC(=S)N(Cc2ccccc2)C1 | 12.2%
Cc1nn(CC(=O)NCCN2CCCCC2C)c(=O)c2cc(-c3ccccc3)nn12 (centres unmarked) | -48.4%
O=C(CN1CCN(S(=O)(=O)c2ccc(F)c(Cl)c2)CC1)N1CCNC1=O | -1.79%
O=C(CCl)N1CCN2C(=O)c3ccccc3C12c1ccc(Cl)cc1 (centres unmarked) | -1.56%
Cc1c(Cl)c([N+](=O)[O-])nn1CC(=O)Nc1ccc2c(c1)OCO2 | 18.4%
COc1cc(/C=N/NS(=O)(=O)c2ccc(Br)cc2)ccc1O | 1.58%
CCc1ccccc1NC(=O)CN1CCN(C(=O)CNC(=O)c2ccccc2F)CC1 | -13.5%
Cc1ccc(-c2nn3c(C)nnc3s2)cc1NC(=O)COc1ccc(Cl)cc1 | -70.6%
O=C(CSc1nnc(-c2ccc(F)cc2)o1)N1CCN(C(=O)c2ccco2)CC1 | -38.4%
COc1ccc(CN(CCNC(=O)CCCCC(=O)NCCN(Cc2ccc(OC)cc2)C(C)C)C(C)C)cc1.Cl | -5.63%
O=[N+]([O-])c1ccc(-c2nc(=S)c3c(o2)CCCC3)cc1 | -6.53%
CCC(CC)c1nnc(NC(=O)c2cc(-c3ccccc3)nc3ccccc23)s1 | 9.31%
COc1ccc(CN(CCO)CCO)cc1[N+](=O)[O-].Cl | 3.54%
CC1(C)CC(N2CCN(Cc3ccccc3)CC2)=CC(=[N+]2CCCCC2)C1.[I-] | 7.04%
O=C(c1ccc(F)cc1)N1CCC(C(=O)N2CCN(Cc3ccc4c(c3)OCO4)CC2)CC1 | -10.5%
COCCOC(=O)c1c(N)n(Cc2ccco2)c2nc3ccccc3nc12 | -56.7%

SMILES | hERG current change (%, negative = inhibition) at 10uM
CCCCn1c(N)c(N(CC(C)C)C(=O)c2cccc(S(=O)(=O)N3CC(C)OC(C)C3)c2)c(=O)[nH]c1=O (centres unmarked) | 21.6%
Cc1cccc(NC(=O)c2cc3c(=O)n4ccccc4nc3n(CC(C)C)c2=N)c1 | -78%
Cc1ccccc1OCC(=O)NCC1CCCO1 (centres unmarked) | 13.3%
COc1cccc(-c2nn(-c3ccccc3)cc2CNC(C)Cn2cncn2)c1 (centres unmarked) | -42.5%
CC(C)(C)c1ccc(S(=O)(=O)N2CCC(c3nc4ccc(Cl)cc4[nH]3)CC2)cc1 | -3.97%
O=C(Nc1ccccc1N1CCOCC1)c1ccc2c(c1)C(=O)N(Cc1ccncc1)C2=O | -58.8%
COc1ccccc1-n1c(SCC(=O)NC2CCS(=O)(=O)C2)nc2ccccc2c1=O (centres unmarked) | -3.39%
CCn1c(SCC(=O)Nc2ccc(N3CCOCC3)cc2)nnc1-c1ccc(OC)cc1 | -14.8%
Cc1cc(C)n2[nH]c(=O)c(N=Nc3cccc(C(F)(F)F)c3)c2n1 | -23.8%
c1ccc(-c2[nH]ncc2CN2CCc3ccccc3C2)cc1 | -2.39%
O=C(CN1CCN(S(=O)(=O)c2ccccc2C(F)(F)F)CC1)NCc1cccs1 | -68.1%
O=C(COC(=O)c1c2c(nc3ccccc13)CCCC2)Nc1ccc2c(c1)OCO2 | 3.1%
COC(=O)c1cc(S(=O)(=O)NCC2CCN(Cc3cc(C)ccc3C)CC2)cn1C | -27.5%
O=C(Cn1ncc2c([nH]c3ccccc32)c1=O)NCCCN1CCN(c2ccccc2)CC1 | -21.5%
Cc1ccccc1C1=NCC(=S)Nc2ccc(Cl)cc21 | 0.98%
Cc1ccc(N2C(=O)NC(=O)/C(=C\c3cccn3C(C)(C)C)C2=O)cc1 | 24.5%
S=C(Nc1ccccc1Cl)N(CCN1CCCCC1)Cc1ccco1 | -42.3%
CC(=O)c1cccc(NC(=O)Nc2ccc(C(=O)N3CCOCC3)cc2)c1 | -0.351%
CCCCn1c(=O)c(C(=O)c2ccccc2)nc2ccccc21 | -30.4%
CN(/N=C/c1cccc(Br)c1)C1=NS(=O)(=O)c2ccccc21 | -11.8%
O=C(NCc1cccc(C(F)(F)F)c1)C1CC2Cn3c(nc4ccccc43)C2N1Cc1ccccc1 (centres unmarked) | -57.8%
Cc1cc(Cl)c(S(=O)(=O)N2CCN(c3ccccn3)CC2)cc1OCC(N)=O | 17.6%
CN(C)CCNC(=O)c1cc(Sc2ccc(F)cc2)nc2ccccc12 | -72.5%

SMILES | hERG current change (%, negative = inhibition) at 10uM
CCOc1ccc(C(=O)NCC(=O)N2CCCCCCC2)cc1OCC | 1.47%
O=C(COc1ccccc1)Nc1nnc(-c2ccccc2Cl)o1 | 8.56%
CCc1ccccc1NC(=O)CN1CCN(C(=O)CNC(=O)Cc2cccc3ccccc23)CC1 | -59.6%
COc1ccc(C(=O)Nc2ccc(Cl)cc2C(=O)NCCO)cc1 | -53.8%
CCn1c(SCC(=O)N2CCc3ccccc32)nnc1-c1ccncc1 | -7.04%
CCCNC(=O)C1(CC2CC(c3ccccc3)=NO2)CCN(C(=O)Cc2ccc(F)cc2)CC1 (centres unmarked) | -64.6%
Cc1nc(-c2cccc(S(=O)(=O)N3CCCC(C)C3)c2)cs1 (centres unmarked) | -9.76%
Cl.N=c1sccn1CC(=O)Nc1ccc(SC(F)F)cc1 | -62.1%
O=C(Nc1nc(COc2ccccc2)cs1)c1ccccc1F | 24.9%
O=C(CSc1nnc(COc2ccc(Cl)cc2)n1Cc1ccco1)c1ccccc1F | 13.1%
CCCCN(CC(O)COc1cccc(C)c1)CC(O)COc1cccc(C)c1 (centres unmarked) | -81.7%
COC(=O)C1=C(C)N(Cc2ccccc2)C(=O)N[C@H]1c1ccco1 | 5.95%
Cc1ccc(-c2noc(CN3CCCCC3)n2)cc1 | 34.6%
Cc1ccc(C)c(SCC(=O)Nc2oc(C)c3c(C)n[nH]c(=O)c23)c1 | -52.4%
CC(C)(C)C(=O)Nc1ccc(NC(=O)C(C)(C)C)cc1 | -6.63%
CCCc1c2c(cc3c(=O)cc(C(=O)OCC)oc13)CCCC2 | -0.971%
COc1ccc(CCNC(=O)C(=O)Nc2ccc3nc4n(c(=O)c3c2)CCCCC4)cc1OC | -27.3%
COc1ccc(C(=O)c2c3ccc(OC)cc3[n+]([O-])n2Cc2ccc(C(N)=O)cc2)cc1 | -42%
O=C(O)Cc1ccc(NS(=O)(=O)c2ccccc2Cl)cc1 | 24.4%
COC(=O)c1ccccc1NC(=O)NCc1ccc2c(c1)OCO2 | -11.4%
COc1ccc(C(=O)NCC(=O)OCC(=O)c2ccc3c(c2)NC(=O)CO3)cc1OC | -22%
COC(=O)Cc1ccc(NC(=O)c2ccc3c(c2)C(=O)N(Cc2cccnc2)C3=O)cc1 | 5.83%
Cn1c(=O)c(=O)n(C)c2cc(N3CCCC3)c(NS(=O)(=O)c3ccc(F)cc3)cc21 | -16.2%

SMILES | hERG current change (%, negative = inhibition) at 10uM
O=C(Oc1ccc(Cl)cc1)c1ccc(COC(=O)c2cnccn2)cc1 | 14.9%
OCCOCCn1c(-c2ccccc2)nc(=S)c2c1CCCC2 | 9.34%
O=C(CNC1CCCCC1)N1CCC2(CC1)OCCO2.O=C(O)C(=O)O | 21.4%
Cc1ccc(C(=O)c2ccccc2C(=O)O)s1 | -1.28%
O=C(N/C(=C/C=C/c1ccccc1)C(=O)N1CCCCC1)c1ccc([N+](=O)[O-])cc1 | -72.8%
COc1cccc(N(C(=O)c2sc(C)nc2C)C(C(=O)NCC2CCCO2)c2ccccc2)c1 (centres unmarked) | -8.87%
Cc1ccccc1OCCC(=O)OCC(=O)Nc1cc(S(=O)(=O)N2CCOCC2)ccc1Cl | -27.8%
COc1ccc(CN2CC3CC(C2)c2cccc(=O)n2C3)cc1OC (centres unmarked) | -5.24%
Cc1nc2ccc(NC(=O)c3cc(Cl)ccn3)cc2s1 | 17.4%
COc1ccc(C(=O)OC2CCCCC2CN(C)C)cc1.Cl (centres unmarked) | 14.1%
O=C(NN1CC(=O)N(c2cc(Cl)cc(Cl)c2)CC1=O)c1sccc1Cl | -0.682%
COCCNC(=O)c1ccc(CS(=O)(=O)c2cccc(C(F)(F)F)c2)o1 | 4.09%
CCOc1ccc2[nH]c(=O)c(C(c3nnnn3C3CCCCC3)N3CCN(CC)CC3)cc2c1 (centres unmarked) | -40.3%
CCOc1ccc(-n2c(C)nnc2SCC(=O)N(CC)CC)cc1 | 2.63%
Cc1nnc2ccc(N3CCN(c4cccc(C(F)(F)F)c4)CC3)nn12 | -61.8%
COc1ccccc1C(=O)N/C(=C/c1ccc(Br)cc1)C(=O)NCCCn1ccnc1 | -87%
Cl.O=C(O)CN1C2=NCCCN2c2ccccc21 | 16.1%
O=C(O)C1CCCN(S(=O)(=O)c2ccc(F)cc2)C1 (centres unmarked) | 20.4%
CCOCCCNC(=O)c1ccc(CS(=O)(=O)c2cccc(C(F)(F)F)c2)o1 | 6.78%
O=C(c1c(F)cccc1F)N1CCC(n2nnc3cc(C(F)(F)F)ccc32)CC1 | -21.4%
COc1ccccc1N1CCN(C(=O)COc2cc(C)cc(C)c2)CC1 | 10.8%
CCCn1c(NCc2ccccc2NS(=O)(=O)c2ccc(C)cc2)nc2ccccc21 | 6.84%
CCCCOCCCNC(=O)Cc1cccs1 | 1.1%
